Source: the supplement of paper PMC6555819

Columns and labels:
Assay in all cases: PBM binding z-score (relative to random genomic background probes); higher = stronger binding; sequences stand for … in GC…GCGATTGACAGCGTAGAATGAAGG
[1] = tested on: FXR:RXRa (NR concentration 270 nM, RXRa partner concentration 90 nM)
Summary of the method: (§1)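 Scanned fluorescence from custom Agilent 4×180K protein-binding microarrays was regression-normalized. Binding z-scores use random background probes as reference. Ligand-free nuclear receptor dimers were incubated on the arrays for 1 h and detected with antibodies against each partner (one per run).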

[2] = tested on: LXRa:RXRa (NR concentration 270 nM, RXRa partner concentration 90 nM)
Summary of the method: as §1

[3] = tested on: LXRa homodimer (NR concentration 270 nM)
Summary of the method: as §1

[4] = tested on: LXRb:RXRa (NR concentration 270 nM, RXRa partner concentration 90 nM)
Summary of the method: as §1

[5] = tested on: LXRb homodimer (NR concentration 270 nM)
Summary of the method: as §1

[6] = tested on: PPARa:RXRa (NR concentration 270 nM, RXRa partner concentration 90 nM)
Summary of the method: as §1

[7] = tested on: PPARg:RXRa (NR concentration 180 nM, RXRa partner concentration 90 nM)
Summary of the method: as §1

[8] = tested on: PPARg:RXRa 270nM:90nM, anti-RXR (NR concentration 270 nM, RXRa partner concentration 90 nM)
Summary of the method: as §1

[9] = tested on: PPARg:RXRa 30nM:10nM, anti-RXR (NR concentration 30 nM, RXRa partner concentration 10 nM)
Summary of the method: as §1

[10] = tested on: PPARg:RXRa 90nM:30nM, anti-RXR (NR concentration 90 nM, RXRa partner concentration 30 nM)
Summary of the method: as §1

[11] = tested on: PPARg:RXRa DBDmut IVT, anti-RXR (DBD mutation: RXRa K156A/R161A, NR concentration 270 nM, RXRa partner concentration 90 nM)
Summary of the method: as §1

[12] = tested on: PPARg:RXRa IVT, anti-PPARg (NR concentration 270 nM, RXRa partner concentration 90 nM)
Summary of the method: as §1

[13] = tested on: PPARg DBDmut:RXRa IVT, anti-PPARg (DBD mutation: PPARg1 K132A/R137A, NR concentration 270 nM, RXRa partner concentration 90 nM)
Summary of the method: as §1

[14] = tested on: PPARg DBDmut IVT, anti-PPARg (DBD mutation: PPARg1 K132A/R137A, NR concentration 270 nM)
Summary of the method: as §1

[15] = tested on: PPARg homodimer (NR concentration 180 nM)
Summary of the method: as §1

[16] = tested on: PXR:RXRa (NR concentration 270 nM, RXRa partner concentration 90 nM)
Summary of the method: as §1

[17] = tested on: PXR homodimer (NR concentration 270 nM)
Summary of the method: as §1

[18] = tested on: RARa:RXR (NR concentration 270 nM, RXRa partner concentration 90 nM)
Summary of the method: as §1

[19] = tested on: RARa homodimer (NR concentration 270 nM)
Summary of the method: as §1

[20] = tested on: RARb:RXRa (NR concentration 270 nM, RXRa partner concentration 90 nM)
Summary of the method: as §1

Sequence	PBM binding z-score [1]	PBM binding z-score [2]	PBM binding z-score [3]	PBM binding z-score [4]	PBM binding z-score [5]	PBM binding z-score [6]	PBM binding z-score [7]	PBM binding z-score [8]	PBM binding z-score [9]	PBM binding z-score [10]	PBM binding z-score [11]	PBM binding z-score [12]	PBM binding z-score [13]	PBM binding z-score [14]	PBM binding z-score [15]	PBM binding z-score [16]	PBM binding z-score [17]	PBM binding z-score [18]	PBM binding z-score [19]	PBM binding z-score [20]
GCACGGAGGACAAGGTCAGAGCTTTGTCCGTAGA	1.87	1.26	-0.362	1.23	-0.916	2.15	0.53	1.2	-0.394	0.459	-0.0936	0.429	-1.21	-1.21	0.85	1.72	-0.197	2.03	-0.486	3.27
TAGCCTAGGTCATTCAGGGGCCAGTAAAGAAAGC	4.75	4.05	0.681	3.17	0.778	3.73	1.61	2.56	0.576	1.76	1.81	3.14	0.536	0.653	1.04	2.39	-0.023	3.28	0.0478	3.86
GATACAGGGTCAGCTAGAGGCCATAGTATGGAAA	4.67	3.04	-0.128	2.94	-0.352	4.53	4.05	3.34	0.897	2.51	0.981	2.33	0.47	-0.0794	2.26	3.96	0.241	4.62	0.222	4.15
CATACAGGGTCTGCTAGGCCAGAGTAGGGACGGC	-0.237	-0.31	-0.443	-0.834	-0.599	-0.452	0.152	-0.899	-0.808	-0.386	-0.963	-0.162	-0.142	-0.562	0.266	-0.649	-0.0998	-0.482	0.212	0.183
ACTATTAGTTGAGACGAGGACAACCGATAGGTTG	0.431	0.148	0.167	-0.324	0.49	-0.169	0.659	-0.132	0.0741	0.0272	0.000503	0.208	0.291	0.661	0.842	0.431	0.155	1.33	0.918	0.366
TCTTGTAGATCAATAGAGGTTAAGAACGTGCGCT	0.948	2.59	0.355	1.46	-0.115	1.92	0.397	1.66	2.84	2.58	1.69	1.17	0.658	1.03	0.496	1.51	0.111	1.83	0.544	0.956
CCTAGCACGCCAATCTGGGTCACTCAAGGCTTGA	0.513	0.503	-0.0137	0.788	-0.333	2.88	1.61	2.16	-0.246	1.13	3.75	4.76	-0.107	-0.39	0.751	0.751	-0.246	1.13	0.0845	1.06
CTGCCTAGGTCAGGGCCAGTATAGGAGGAACGTT	1.28	1.01	-0.475	0.634	-1.25	1.88	0.668	0.916	-0.35	0.272	1	1.46	-0.75	-0.806	0.559	0.208	-0.739	0.901	-0.655	3.38
TCTCGGAGGACACGAAAGGTCAGATCTCGACATC	3.11	3.81	3.83	3.85	0.385	3.44	1.37	2.81	3.01	2.77	2.03	1.5	-0.0755	-0.793	2.23	3.88	0.563	3.78	0.369	4.15
CCTACTGGGCCAAGGGCATTGATCAGTCAAAGCA	-0.551	-0.572	-0.484	-0.601	-1.35	1.1	2.48	3.44	1	2.55	2.73	3.65	-0.869	-1.53	0.181	-0.452	-0.173	-0.637	-1.18	0.896
CGAACTAGGTCAAGGACAGTGACTCTCCGCACGC	3.47	2.28	0.349	1.58	-0.267	4.79	7.35	6.66	3.92	6.28	8.38	8.3	1.83	0.467	1.66	1.37	-0.264	2.54	0.541	3.95
CCTAGCAGGCTAATCTGGGTCACTCAAGGCTTGA	0.577	3.74	0.0725	1.2	-0.635	3.14	2.13	2.31	0.292	1.49	4.46	5.23	0.678	0.0667	0.493	0.328	-0.671	1.34	-0.634	1.07
CCTGTTAGTTGACCATAAGGGCAACCGAAGCTCG	0.874	0.297	0.378	0.396	0.499	0.707	0.162	0.397	0.0716	0.159	0.268	0.863	0.531	0.804	1.39	0.426	0.794	0.804	1.03	1.74
ACAGTCAGGTGAGTGAAGGTAACTCAGCTGGACG	0.264	0.217	-0.578	-0.682	-0.538	-0.317	0.268	0.101	-0.17	-0.277	0.794	0.82	-0.123	-0.515	-0.608	-0.47	-0.728	-0.00233	0.0121	0.775
TATACAGTGTCAAAGGCCAGAGTACGAATGTCGA	0.666	0.861	0.197	0.608	0.893	2.18	3.95	4.17	2.41	3.86	0.051	2.04	0.51	1.14	0.46	0.552	0.236	1.33	0.548	1.88
TGAATGAGGTTATAAGATTAGGGAACGTTGCAAA	1.34	1.39	0.076	1.21	-0.0904	2.29	1.15	1.55	1.09	1.51	1.08	1.82	0.868	0.168	0.438	0.788	0.176	1.31	0.154	1.15
CCTTACGGATCACTGACAGGTTATAGCATTTGGA	0.345	0.818	0.768	0.559	0.661	0.447	0.638	0.275	0.461	0.192	0.71	-0.0645	0.405	0.544	0.811	0.356	0.678	0.397	1.14	0.471
TAGCCTACGTCATGCGGGCCAGTATAGTGTCGGC	-0.993	-0.942	-0.548	-1.15	-0.753	-0.592	0.156	-0.778	-0.767	-0.769	-0.258	-0.361	-0.565	-0.82	-1.11	-0.921	-1.11	-0.886	-1.36	-0.527
CGAACTAGGTCAAGGACAGTGGATCTCCGCACGC	3.06	1.85	-0.0741	1.23	-0.565	4.31	6.9	6.1	3.35	5.72	8.19	7.79	1.43	0.272	0.876	0.906	-0.161	1.62	0.0729	3.84
